Source: PubChem BioAssay (NCATS)
Records with an inconclusive call do not appear. A number with no mark means an inactive call. Active and inactive are the calls of the source. The call rests on the fitted dose curve; in most records, active means well fitted inhibition curve with a large enough effect; inconclusive means small, poorly fitted or top-dose-only effect; inactive means no such curve, though single readings can be large or run the other way.

Experiment: BET inhibitor-based combinations targeting novel dependencies in MECOM-rearranged (r) AML: HNT-34 cell line (AID 2202234); further: nearly all actives have a fitted effect of over 35% in size;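 on viability (% of control): plate controls were vehicle wells for no effect and cell-free wells for full effect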
Conditions: HNT-34 AML viability, CellTiter-Glo luminescence, 48 h; series mostly up to 46 µM
Source text: Ecotropic viral insertion site 1 (EVI1) is located on chromosome 3q26.2 as part of the MECOM (MDS and EVI1 complex) locus. Under normal hematopoiesis, EVI1 is a regulator of hematopoietic stem cell maintenance and self-renewal and EVI1 levels decrease as the cells differentiate. In approximately 5-10% of de novo acute myeloid leukemia (AML) EVI1 is aberrantly expressed, including Chromosomal inv(3)(q21;q26.2) or t(3;3)(q21;q26.2) alterations (MECOM-r) that account for about 50% of AML with EVI1 overexpression 31. AMLs with high levels of EVI1 have a poor prognosis and an overall survival time averaging between 10-14 months. EVI1 overexpression confers resistance in leukemia cells, highlighting the need to develop new targeted therapies for EVI1 overexpressing AMLs. Here, we performed an unbiased chemical drug screening by evaluating the single agent activity of a collection of 2,480 oncology-focused, approved and investigational drugs (NCATS Mechanism Interrogation Plates, MIPE v5.0) against a panel of seven AML cell lines. These included four MECOM-r cell-lines (AML-191, AML-194, UCSD-AML1 and HNT-34) and three non-MECOM-r AMLs (MV4-11, OCI-AML3 and SET-2). Exploiting the mechanistic redundancy built in the library, we identified target-level sensitivities in MECOM-r AML cells and relative activity as compared to other AML subtypes.
A collection of 2480 mechanistically annotated dugs (MIPE v5.0) was used to screen four 3q26.2 rearranged AML cell lines and three non-3q26.2 rearranged AML cell lines. This library purposely exploits redundancy by including multiple inhibitors of key onco-targets, while simultaneously encompassing mechanistic diversity, targeting more than 800 distinct mechanisms of action. Briefly, cells were seeded in 5 uL of growth media using a Multidrop Combi dispenser into 1536 well white polystyrene tissue culture treated plates (Corning) at a density of 500cells/well. For each cell-line, for each of the 2480 drugs in MIPE v5.0 library, an 11-point dose curve was generated via a 1536 pin-tool. Plates were incubated for 48 hr at standard incubator conditions, covered by a stainless steel gasketed lid to prevent evaporation. Cell viability was determined by luminescence based, Cell Titer Glo assay (Promega). In detail, 3 uL of Cell Titer Glo were added to each well and plates were incubated at room temperature for 15 min with a stainless-steel lid in place. Luminescence readings were taken using a Viewlux (PerkinElmer) with a 2 s exposure time per plate. Compound dose-response curves were normalized to DMSO and empty well controls on each plate. Quantitative drug activity data from dose-response curves was determined utilizing area Under the Curve (AUC) and Z-transformed AUC (Z-AUC, a mean-centering transformation applied to each individual cell-line screened).
Potency means the concentration at half of the fitted maximal effect.

Row | Compound | Potency | viability (% of control)
1 | COc1cc2c(Oc3ccc(NC(=O)C4(C(=O)Nc5ccc(F)cc5)CC4)cc3F)ccnc2cc1OCCCN1CCOCC1 | 0.833 µM (active) | 
2 | CNCCCC12CCC(c3ccccc31)c1ccccc12 | 23.5 µM (active) | 
3 | OC[C@H]1O[C@@H](O[C@@H]2[C@@H](CO)O[C@](O)(CO)[C@H]2O)[C@H](O)[C@@H](O)[C@H]1O | inactive | 
4 | CCOc1ccn(-c2ccc(F)cc2)c(=O)c1C(=O)Nc1ccc(Oc2ccnc(N)c2Cl)c(F)c1 | 11.8 µM (active) | 
5 | CC(=O)O[C@H]1C[C@@H]2CC[C@H]3[C@H]4C[C@H]([N+]5(C)CCCCC5)[C@@H](OC(C)=O)[C@@]4(C)CC[C@@H]3[C@@]2(C)C[C@H]1[N+]1(C)CCCCC1 | inactive | 
6 | CN(C)c1cccc(-c2c3c(=O)n(-c4ccccc4Cl)[nH]c3cc(=O)n2C)c1 | inactive | 
7 | O=C1c2ccccc2-[n+]2ccc3c([nH]c4ccccc43)c21 | 1.86 µM (active) | 
8 | CCN1CCN(Cc2ccc(Nc3ncc(F)c(-c4cc(F)c5nc(C)n(C(C)C)c5c4)n3)nc2)CC1 | 5.9 µM (active) | 
9 | COc1cc(N2CCC(O)CC2)ccc1Nc1cc(Nc2ccccc2S(=O)(=O)C(C)C)c2cc[nH]c2n1 | 18.6 µM (active) | 
10 | NC(=O)N1CCC(CC(=O)N2CCC([C@H]3c4ncc(Br)cc4CCc4cc(Cl)cc(Br)c43)CC2)CC1 | 11.8 µM (active) | 
11 | c1ccc(CNc2nc(NCc3ccccc3)c3ccccc3n2)cc1 | 9.34 µM (active) | 
12 | Cc1cc(Nc2cc(CN3CCOCC3)c3nc(C)c(Cc4ccc(Cl)cc4F)n3n2)n[nH]1 | 2.35 µM (active) | 
13 | Cc1ccc([N+](=O)[O-])cc1S(=O)(=O)N(C)/N=C/c1cnc2ccc(Br)cn12 | 0.166 µM (active) | 
14 | Nc1nnc(-c2cccc(Cl)c2Cl)c(N)n1 | inactive | 
15 | Cc1cccc(Nc2nc(N[C@@H]3CCCC[C@H]3N)ncc2C(N)=O)c1 | 18.6 µM (active) | 
16 | O=C(NC(Cc1cc(=O)[nH]c2ccccc12)C(=O)O)c1ccc(Cl)cc1 (stereo not given) | inactive | 
17 | CC(N)C12CC3CC(CC(C3)C1)C2 (stereo not given) | inactive | 
18 | Nc1ccccc1NC(=O)c1ccc(CNc2nccc(-c3cccnc3)n2)cc1 | 1.86 µM (active) | 
19 | COc1ccc2cccc(CCNC(C)=O)c2c1 | inactive | 
20 | O=C(O)c1ccc2c(c1)nc(Nc1cccc(Cl)c1)c1ccncc12 | 2.63 µM (active) | 

Row | Compound | Potency | viability (% of control)
21 | COc1ccccc1C(=O)Nc1cc2c(cc1N1CCCCC1)n(C)c(=O)n2C | inactive | 
22 | CO[C@H]1C[C@@H]2CC[C@@H](C)[C@@](O)(O2)C(=O)C(=O)N2CCCC[C@H]2C(=O)O[C@H]([C@H](C)C[C@@H]2CC[C@@H](OP(C)(C)=O)[C@H](OC)C2)CC(=O)[C@H](C)/C=C(\C)[C@@H](O)[C@@H](OC)C(=O)[C@H](C)C[C@H](C)/C=C/C=C/C=C/1C | 1.48 µM (active) | 
23 | Clc1ccc(C(c2ccc(Cl)cc2)n2cc[n+](CC(OCc3ccc(Cl)cc3Cl)c3ccc(Cl)cc3Cl)c2)cc1 (stereo not given) | 9.34 µM (active) | 
24 | CC(C)NCC(O)COc1ccc(CCOCC2CC2)cc1 (stereo not given) | inactive | 
25 | Nc1nc2c(c(=O)[nH]1)N(C=O)[C@H](CNc1ccc(C(=O)N[C@@H](CCC(=O)O)C(=O)O)cc1)CN2 | inactive | 
26 | COc1cc2nc(-c3cc(F)ccc3O)nc(N[C@@H]3CNC[C@H]3C(C)(C)O)c2cc1OC | 4.68 µM (active) | 
27 | CCCCc1oc2ccc(NS(C)(=O)=O)cc2c1C(=O)c1ccc(OCCCN(CCCC)CCCC)cc1 | 11.8 µM (active) | 
28 | COc1cc2c(cc1OC)[C@@H]1C(=O)c3ccc4c(c3O[C@@H]1CO2)C=CC(C)(C)O4 | 23.5 µM (active) | 
29 | O=P(O)(O)C(O)(Cn1ccnc1)P(=O)(O)O |  | 108% [at 5.12 µM]
30 | CC1=C[C@@H]2[C@@H]([C@@H](O)C[C@@]3(C)[C@H]2C[C@@H](C)[C@]3(O)C(=O)CO)[C@@]2(C)Cc3cnn(-c4ccccc4)c3C=C12 | 18.6 µM (active) | 
31 | O=C(O)CCCCC(CCSCc1ccccc1)SCc1ccccc1 (stereo not given) | inactive | 
32 | NC(=O)c1ncn([C@@H]2O[C@H](CO)[C@@H](O)[C@H]2O)c1N | inactive | 
33 | CNC(=O)c1ccc2c(C(=Nc3cccc(CN(C)C)c3)c3ccccc3)c(O)[nH]c2c1 | 20.9 µM (active) | 
34 | CN1C(C(=O)Nc2ccccn2)=C(O)c2ccccc2S1(=O)=O | inactive | 
35 | CC(C)(N)c1ccc(-c2nc3ccccc3nc2-c2ccccc2)cc1 | 16.6 µM (active) | 
36 | NCC1CCN(c2nccc(-c3ccc4ccccc4c3)n2)CC1 | 8.33 µM (active) | 
37 | Nc1ccc(/C=C/C(=O)NCc2cc3cc(-c4ccc(C(=O)N5CCC(F)(F)CC5)cc4)cc(-c4ccc(F)cc4)c3o2)cn1 | 0.742 µM (active) | 
38 | Cc1cc(SCc2sc(-c3ccc(C(F)(F)F)cc3)nc2C)ccc1OCC(=O)O | inactive | 
39 | COc1ccc2cc(OCC3(C(=O)O)CN(C(=O)c4ccc(F)cc4)C3)ccc2c1 | inactive | 
40 | CC(C)C[C@H](NC(=O)[C@H](Cc1ccccc1)NC(=O)c1cnccn1)B(O)O | 0.0148 µM (active) | 
